Where a name gives a salt, the structure may show the parent alone. ± gives the standard deviation of the averaged measurements. The full ranking holds about 1,700 compounds; the median of “cell number in HSV-1-infected wells relative to infected DMSO wells (H2B-RFP signal)” is about 100, and the highest 2% start at about 140. Shown is part of a subset that was picked to be rich in the highest values.
Test system: A549 infected with HSV-1
Assay: cell number in HSV-1-infected wells relative to infected DMSO wells (H2B-RFP signal); higher = more surviving cells (uninfected or antiviral-protected wells give about 200%; low = toxicity)
Conditions: 10 µM; 48 h; MOI: 0.1
Procedure: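 Selleck FDA-approved library (L1300) screened in duplicate at 10 µM on A549 H2B-mRuby cells in 384-well plates, infected with HSV-1 strain 17 YFP-ICP4 at MOI 0.1 one hour before drug addition. Imaged after 2 days at 37°C. Cell growth (H2B-RFP) and infection (ICP4-YFP) are expressed as % of DMSO-treated wells. Hits: growth >90% and infection <20% of DMSO.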

SMILES | cell number in HSV-1-infected wells [%]
NC(=O)c1cccc2cn(-c3ccc([C@@H]4CCCNC4)cc3)nc12 [Niraparib (MK-4827) tosylate] | 71.7 ± 13
NC(=O)c1cccc2cn(-c3ccc([C@@H]4CCCNC4)cc3)nc12 [Niraparib (MK-4827)] | 71.2 ± 3.2
C[C@H](CCC(=O)O)[C@H]1CC[C@H]2[C@@H]3CC[C@@H]4C[C@H](O)CC[C@]4(C)[C@H]3C[C@H](O)[C@]12C [Deoxycholic acid] | 109 ± 44
COCC[n+]1c2c(n(Cc3cnccn3)c1C)C(=O)c1ccccc1C2=O [YM155 (Sepantronium Bromide)] | 9.16 ± 6
CCN1CC(CCN2CCOCC2)C(c2ccccc2)(c2ccccc2)C1=O (configuration not stated) [Doxapram HCl] | 91.29 ± 0.3
CCN1CC(CCN2CCOCC2)C(c2ccccc2)(c2ccccc2)C1=O (configuration not stated) [Doxapram] | 96.5 ± 8.2
CC(C)N(CCCCOCC(=O)NS(C)(=O)=O)c1cnc(-c2ccccc2)c(-c2ccccc2)n1 [Selexipag] | 80.8 ± 1.5
CN(C/C=C/C#CC(C)(C)C)Cc1cccc2ccccc12 [Terbinafine] | 99.9 ± 40
CN(C/C=C/C#CC(C)(C)C)Cc1cccc2ccccc12 [Terbinafine HCl] | 101 ± 9
OC[C@H]1O[C@H](O[C@H]2[C@H](O)[C@@H](O)C(O)O[C@@H]2CO)[C@H](O)[C@@H](O)[C@@H]1O (mixture of isomers) [Maltose] | 117 ± 4.3
Cc1c(-c2cnccn2)ssc1=S [Oltipraz] | 100 ± 4
C[C@@H](c1nc(-c2ccc(C#N)cc2)cs1)[C@](O)(Cn1cncn1)c1cc(F)ccc1F [Isavuconazole] | 99.7 ± 21
CC(C)OC(=O)[C@H](C)N[P@](=O)(OC[C@H]1O[C@@H](n2ccc(=O)[nH]c2=O)[C@](C)(F)[C@@H]1O)Oc1ccccc1 [Sofosbuvir (PSI-7977, GS-7977)] | 73.7 ± 21
CC(C)OC(=O)[C@H](C)N[P@](=O)(CO[C@H](C)Cn1cnc2c(N)ncnc21)Oc1ccccc1 [Tenofovir Alafenamide (GS-7340)] | 189.3 ± 1.6
CC(C)(C)C(=O)OCOP(=O)(COCCn1cnc2c(N)ncnc21)OCOC(=O)C(C)(C)C [Adefovir Dipivoxil] | 64.6 ± 8.8
C[C@H](Cn1cnc2c(N)ncnc21)OCP(=O)(O)O [Tenofovir] | 79.9 ± 13
CC(C)OC(=O)OCOP(=O)(CO[C@H](C)Cn1cnc2c(N)ncnc21)OCOC(=O)OC(C)C [Tenofovir Disoproxil Fumarate] | 147.7 ± 0.7
O=c1oc2c(O)c(O)cc3c(=O)oc4c(O)c(O)cc1c4c23 [Ellagic acid] | 106 ± 2.3
N=C1CCCN1Cc1[nH]c(=O)[nH]c(=O)c1Cl [Tipiracil hydrochloride] | 107 ± 1.8
COC(=O)N[C@@H](C)CNc1nccc(-c2cn(C(C)C)nc2-c2cc(Cl)cc(NS(C)(=O)=O)c2F)n1 [Encorafenib (LGX818)] | 124 ± 6.5
CNCC[C@H](Oc1cccc2ccccc12)c1cccs1 [Duloxetine HCl] | 92.1 ± 10
CNCC[C@H](Oc1cccc2ccccc12)c1cccs1 [Duloxetine] | 121.44 ± 0.086
CNC(=O)c1ccc(Nc2ncc(C(F)(F)F)c(NCc3nccnc3N(C)S(C)(=O)=O)n2)cc1 | 27.6 ± 6.6
CC(C)(Oc1ccc(Cl)cc1)C(=O)O [Clofibric Acid] | 82.4 ± 11

SMILES | cell number in HSV-1-infected wells [%]
CC(C)(Oc1ccc(C(=O)c2ccc(Cl)cc2)cc1)C(=O)O [Fenofibric acid] | 75.9 ± 3.5
CC(C)(Oc1ccc(CCNC(=O)c2ccc(Cl)cc2)cc1)C(=O)O [Bezafibrate] | 147 ± 48
CC1(C)S[C@@H]2[C@H](NC(=O)COc3ccccc3)C(=O)N2[C@H]1C(=O)O [Penicillin V potassium salt] | 86.4 ± 5.6
Cc1cc(C)cc(OCC2CNC(=O)O2)c1 (configuration not stated) [Metaxalone] | 132 ± 16
Nc1nc2[nH]cc(CCc3ccc(C(=O)N[C@@H](CCC(=O)O)C(=O)O)cc3)c2c(=O)[nH]1 [Pemetrexed Disodium Hydrate] | 67 ± 22
Nc1nc2[nH]cc(CCc3ccc(C(=O)N[C@@H](CCC(=O)O)C(=O)O)cc3)c2c(=O)[nH]1 [Pemetrexed] | 59.2 ± 18
CC(=O)SCC(Cc1ccccc1)C(=O)NCC(=O)OCc1ccccc1 (configuration not stated) [Racecadotril] | 96.3 ± 17
Cc1cc2c(cc1S(N)(=O)=O)S(=O)(=O)CCC2 [Meticrane] | 83.96 ± 0.47
CS(=O)(=O)c1cccc(C[C@H](NC(=O)c2c(Cl)cc3c(c2Cl)CCN(C(=O)c2ccc4ccoc4c2)C3)C(=O)O)c1 [Lifitegrast] | 104 ± 15
Cn1ncc(Cl)c1-c1cc(C(=O)N[C@H](CN)Cc2ccc(F)c(F)c2)oc1Cl | 69.8 ± 17
COc1cc2nccc(Oc3ccc(NC(=O)NC4CC4)c(Cl)c3)c2cc1C(N)=O [lenvatinib Mesylate] | 144 ± 32
COc1cc2nccc(Oc3ccc(NC(=O)C4(C(=O)Nc5ccc(F)cc5)CC4)cc3)c2cc1OC [Cabozantinib malate (XL184)] | 90.5 ± 47
COc1cc2nccc(Oc3ccc(NC(=O)C4(C(=O)Nc5ccc(F)cc5)CC4)cc3)c2cc1OC | 72.2 ± 7.6
COc1cc2nccc(Oc3ccc(NC(=O)Nc4cc(C)on4)c(Cl)c3)c2cc1OC [Tivozanib (AV-951)] | 117 ± 40
COc1cc2nccc(Oc3ccc(NC(=O)NC4CC4)c(Cl)c3)c2cc1C(N)=O [Lenvatinib (E7080)] | 104 ± 6
Cc1nccn1CC1CCc2c(c3ccccc3n2C)C1=O (configuration not stated) [Ondansetron Hydrochloride Dihydrate] | 76 ± 13
Cc1nccn1CC1CCc2c(c3ccccc3n2C)C1=O (configuration not stated) [Ondansetron HCl] | 74.7 ± 25
CN(C)CCC=C1c2ccccc2COc2ccccc21 [Doxepin HCl] | 104 ± 11
Cc1[nH]cnc1CN1CCc2c(c3ccccc3n2C)C1=O [Alosetron Hydrochloride] | 112 ± 6.3
COC(=O)C1=C(C)NC(C)=C(C(=O)OC(C)C)C1c1cccc2nonc12 (configuration not stated) [Isradipine] | 97.7 ± 3.5
O=NN(CCCl)C(=O)NC1CCCCC1 [Lomustine] | 84.7 ± 27
CC/C=C(\C(=O)N[C@@H]1C(=O)N2C(C(=O)OCOC(=O)C(C)(C)C)=C(COC(N)=O)CS[C@H]12)c1csc(N)n1 [Cefcapene Pivoxil Hydrochloride] | 149.2 ± 0.042
CO/N=C(\C(=O)N[C@@H]1C(=O)N2C(C(=O)O)=C(COC(C)=O)CS[C@H]12)c1csc(N)n1 [Cefotaxime sodium] | 103 ± 12
CO/N=C(\C(=O)N[C@@H]1C(=O)N2C(C(=O)OCOC(=O)C(C)(C)C)=C(/C=C\c3scnc3C)CS[C@H]12)c1csc(N)n1 [Cefditoren Pivoxil] | 110 ± 2.6

SMILES | cell number in HSV-1-infected wells [%]
CCC(=O)NS(=O)(=O)c1ccc(-c2c(-c3ccccc3)noc2C)cc1 [Parecoxib] | 115 ± 8.7
CCC(=O)NS(=O)(=O)c1ccc(-c2c(-c3ccccc3)noc2C)cc1 [Parecoxib Sodium] | 89.9 ± 1
CC(=O)NO [Acetohydroxamic acid] | 127 ± 15
Cc1nc(-c2ccc(OCC(C)C)c(C#N)c2)sc1C(=O)O [Febuxostat] | 95.2 ± 11
O=C1[C@@H]2[C@H]3CC[C@H](C3)[C@@H]2C(=O)N1C[C@@H]1CCCC[C@H]1CN1CCN(c2nsc3ccccc23)CC1 [lurasidone] | 75.7 ± 27
CN1CCOC(c2ccccc2)c2ccccc2C1 (configuration not stated) [Nefopam HCl] | 120 ± 8.1
CC1(C)C[C@@H]1C(=O)N/C(=C\CCCCSC[C@H](N)C(=O)O)C(=O)O [Cilastatin] | 99 ± 21
CN(C)C(=O)COC(=O)Cc1ccc(OC(=O)c2ccc(NC(=N)N)cc2)cc1 [Camostat Mesilate] | 124 ± 36
Cc1c(C(C)C)c(=O)n(-c2ccccc2)n1C [Propyphenazone (4-Isopropylantipyrine)] | 78.4 ± 2.3
Cc1c(NC(=O)c2cccnc2)c(=O)n(-c2ccccc2)n1C [Nifenazone] | 145 ± 5.2
O=C(O)c1cccnc1 [Nicotinic Acid] | 93.2 ± 4
CCCC(CCC)C(N)=O [Valpromide] | 91.6 ± 13
CC(=O)Oc1ccc(C(=C2CCCCC2)c2ccc(OC(C)=O)cc2)cc1 [Cyclofenil] | 122 ± 7.6
CNC(=O)c1cnn(-c2nc(N)c3ncn([C@@H]4O[C@H](CO)[C@@H](O)[C@H]4O)c3n2)c1 [Regadenoson] | 128 ± 16
Nc1ccc(/N=N/c2ccccc2)c(N)n1 [Phenazopyridine HCl] | 121 ± 23
COC(=O)C1=C(C)NC(C)=C(C(=O)OCC(C)C)C1c1ccccc1[N+](=O)[O-] (configuration not stated) [Nisoldipine] | 92.2 ± 1.4
O=C(O)CSCC(=O)NC1CCSC1=O (configuration not stated) [Erdosteine] | 121 ± 9.9
CC(=O)NC1CCSC1=O (configuration not stated) [Citiolone] | 144 ± 26
OC[C@H]1O[C@@H](c2ccc(Cl)c(Cc3ccc(O[C@H]4CCOC4)cc3)c2)[C@H](O)[C@@H](O)[C@@H]1O | 110 ± 9
CN[C@H]1C(=O)N[C@@H]2Cc3ccc(cc3)Oc3cc4cc(c3O[C@@H]3O[C@H](C(=O)O)[C@@H](O)[C@H](O)[C@H]3NC(=O)CCCCCCCCC(C)C)Oc3ccc(cc3Cl)[C@@H](O)[C@@H]3NC(=O)[C@H](NC(=O)[C@@H]4NC(=O)[C@@H](NC2=O)c2cc(cc(O)c2Cl)Oc2cc1ccc2O)c1ccc(O)c(c1)-c1c(O[C@H]2O[C@H](CO)[C@@H](O)[C@H](O)[C@@H]2O)cc(O)cc1[C@@H](C(=O)NCCCN(C)C)NC3=O [Dalbavancin] | 125 ± 2.5
CSCCNc1nc(SCCC(F)(F)F)nc2c1ncn2[C@@H]1O[C@H](COP(=O)(O)OP(=O)(O)C(Cl)(Cl)P(=O)(O)O)[C@@H](O)[C@H]1O [Cangrelor Tetrasodium] | 99.5 ± 2.3
CN(C)CCCN1c2ccccc2CCc2ccc(Cl)cc21 [Clomipramine HCl] | 93 ± 22
CN(C)CCCN1c2ccccc2CCc2ccccc21 [Imipramine HCl] | 134 ± 28
CNCCCN1c2ccccc2CCc2ccccc21 [Desipramine Hydrochloride] | 163 ± 20

Reference: the supplement of paper PMC11537057
